# Data from PubChem BioAssay (Tox21).
# Calls of active or inactive are those of the source. Calls come from the whole dose curve; as a rule, active = well fitted cell-killing curve with a large enough effect in the repeat runs; inconclusive = weak or mixed curves, or effect the other way; inactive = flat fitted curve, though single readings scatter.
# Assay: qHTS assay to identify small molecule HDAC inhibitors - cell viability counter screen (AID 1259365); note: nearly all actives have a fitted effect of over 50% in size
# Details: HCT-116 viability, CellTiter-Glo ATP luminescence, 2 h; series mostly up to 92.4 µM; activity change, negative = cytotoxicity: at the top concentration
# Summary of the method: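 Following a 2hr exposure of overnight-plated wild-type HCT-116 cells to DMSO-delivered compounds, CellTiter-Glo was added and luminescence recorded after 30min at room temperature.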
# % is set by controls: 0 for no effect and ±100 for the full control effect.
row,SMILES,"activity change, negative = cytotoxicity"
1,CCCCCCCC/C=C\CCCCCCCC(=O)OC[C@@H](O)[C@H]1OC[C@H](O)[C@H]1O,-0.298% (inactive)
2,COc1ccc(NS(=O)(=O)c2ccc(N)cc2)nn1,3.38% [at 42.5 µM] (inactive)
3,CC(C)CCO,-1.18% (inactive)
4,CCS(=O)(=O)CCn1c([N+](=O)[O-])cnc1C,-0.407% [at 42.5 µM] (inactive)
5,O=C(O)CCNC(=O)c1ccccc1,5.04% [at 42.5 µM] (inactive)
6,C=C[Si](C)(C)O[Si](C)(C)C=C,0.345% (inactive)
7,Cc1ccccc1C(=O)N1CC/C(=N\OS(=O)(=O)O)c2ccc(Cl)cc21,-1.01% [at 42.5 µM] (inactive)
8,COc1ccc(N=Nc2cc(C)c(N=Nc3ccc(S(=O)(=O)O)cc3)cc2OC)cc1,-22.3% (inactive)
9,CCCCCCCC[Si](OCC)(OCC)OCC,-0.367% (inactive)
10,CNC(=O)C(c1ccccc1)c1ccccc1,1.05% (inactive)
11,CCCCCN(CCCOC)C(=O)C(CCC(=O)O)NC(=O)c1ccc(Cl)c(Cl)c1 (stereo unspecified),0.28% [at 42.5 µM] (inactive)
12,CCNC(=O)/C=C/c1cccc(Br)c1,2.15% [at 42.5 µM] (inactive)
13,C[C@H](CCC(=O)NCC(=O)O)[C@H]1CC[C@H]2[C@@H]3[C@H](O)C[C@@H]4C[C@H](O)CC[C@]4(C)[C@H]3C[C@H](O)[C@]12C,2.04% (inactive)
14,NC(Cc1c[nH]c2ccccc12)C(=O)O (stereo unspecified),2.46% [at 42.5 µM] (inactive)
15,O=S(=O)(O)SSS(=O)(=O)O,2.97% (inactive)
16,NS(=O)(=O)c1ccc(Cl)c(S(N)(=O)=O)c1,5.28% [at 42.5 µM] (inactive)
17,COC(=O)CCC(=O)O,1.35% (inactive)
18,CC(C)COC(=O)COc1ccc(Cl)cc1Cl,-2.56% (inactive)
19,C=C(C)[C@@H]1CC[C@@H](C)C[C@@H]1O,1.54% (inactive)
20,Nc1ccc(S(=O)(=O)Nc2ccccn2)cc1,1.99% [at 42.5 µM] (inactive)
21,C=CCOC(=O)c1ccc(C(=O)OCC=C)c(C(=O)OCC=C)c1,-1.32% (inactive)
